Legend:
Assay in all cases: PBM binding z-score (relative to random genomic background probes); higher = stronger binding; sequences stand for … in GC…GCGATTGACAGCGTAGAATGAAGG
[1] = tested on: RARb homodimer (NR concentration 270 nM)
Outline: (§1)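 Random background probes are the reference for binding z-scores. These scores derive from regression-normalized fluorescence on custom Agilent 4×180K protein-binding microarrays incubated 1 h with ligand-free nuclear receptor dimers. Binding was detected with antibodies against each partner (one per run).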

[2] = tested on: RARg:RXRa (NR concentration 270 nM, RXRa partner concentration 90 nM)
Outline: as §1

[3] = tested on: RARg homodimer (NR concentration 270 nM)
Outline: as §1

[4] = tested on: RXRa DBDmut IVT, anti-RXR (DBD mutation: RXRa K156A/R161A, NR concentration 90 nM)
Outline: as §1

[5] = tested on: RXRa homodimer (NR concentration 180 nM)
Outline: as §1

[6] = tested on: THRa:RXRa (NR concentration 90 nM, RXRa partner concentration 90 nM)
Outline: as §1

[7] = tested on: THRa homodimer (NR concentration 90 nM)
Outline: as §1

[8] = tested on: VDR homodimer (NR concentration 270 nM)
Outline: as §1

Sequence	PBM binding z-score [1]	PBM binding z-score [2]	PBM binding z-score [3]	PBM binding z-score [4]	PBM binding z-score [5]	PBM binding z-score [6]	PBM binding z-score [7]	PBM binding z-score [8]
AGTCAAAGTTCAGGACGAGGCAACGTAAAGCACG	2.9	3.86	4.55	3.06	2.86	2.76	0.753	1.61
AGAACGAGGGCACGCTGAGTGGATAGCAGAGTAG	0.942	1.87	2.16	1.48	1.47	1.66	-0.0727	0.664
CCTGCTAGATCATGGTCAGCTAATCTACAGTATG	-0.429	-0.127	0.142	0.516	-0.185	-0.68	-1.23	-0.86
AGTCAAAGCTCACTAGGTAACGTAAGATTCAGCT	-0.396	-0.184	-0.065	-0.217	0.00455	0.131	-0.137	-0.474
GTACGAAGGTGAATAGGTCGTTGATGAGTAGGCG	1.82	2.78	1.4	-0.12	1.81	0.742	-0.401	0.0149
AGAATGAGGTTACCAAAGATCAGGGAGACGCTTG	0.689	2.21	1.8	1.28	2.77	2.86	0.711	0.443
TGAATGATGTTAAAGATCAGGGAACGTGGCGTCG	-0.832	0.221	0.133	-0.892	0.495	-0.238	-0.77	-0.0105
CGAACGAGGGCACGAGTTGATAGCAAATGCCGAT	1.05	1.8	1.98	2.18	1.49	1.84	0.134	1.58
